High-throughput results: PubChem, several laboratories
Rows were chosen to be rich in hits. Some 4.3% of all compounds tested hit in one or more screens of this group.
ADAM10 inh = inhibits human ADAM10; O14672; recombinant ADAM10, EDANS/DABCYL FRET peptide cleavage, 3 h; inhibition, % at 7 µM; 0.62% of 370,000 active; AID 720582;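 active means inhibition above a per-campaign cutoff equal to the mean of compounds falling between control-based bounds plus 3 SD, cut at about 20% in these data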
Target sequence (O14672 214-748 limits assumed): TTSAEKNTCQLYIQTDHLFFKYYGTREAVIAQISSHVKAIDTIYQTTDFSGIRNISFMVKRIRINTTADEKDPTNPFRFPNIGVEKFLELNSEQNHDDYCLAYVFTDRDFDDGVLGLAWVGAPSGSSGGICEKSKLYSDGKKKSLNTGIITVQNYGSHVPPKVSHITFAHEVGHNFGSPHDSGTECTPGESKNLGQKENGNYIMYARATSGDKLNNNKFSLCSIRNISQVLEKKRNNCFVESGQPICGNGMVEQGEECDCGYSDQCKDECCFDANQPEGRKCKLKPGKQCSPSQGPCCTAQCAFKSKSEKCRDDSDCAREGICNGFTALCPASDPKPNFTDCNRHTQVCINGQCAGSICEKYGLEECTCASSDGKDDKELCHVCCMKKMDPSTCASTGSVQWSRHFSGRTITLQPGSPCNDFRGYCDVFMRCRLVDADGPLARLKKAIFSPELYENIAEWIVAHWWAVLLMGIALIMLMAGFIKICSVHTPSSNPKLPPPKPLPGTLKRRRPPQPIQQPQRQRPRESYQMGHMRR
sPLA2-III inh = Blocks human group III sPLA2 activity; Q9NZ20; inhibition, % at 12.2 µM; 0.56% of 370,000 active; QFRET BODIPY PC-A2 liposome hydrolysis, fluorescence; AID 743126;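 active means inhibition above mean plus 3 SD of compounds lying within the high and low control bounds, cut at about 19% in these data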
NR3A LBD binder = modulates the human NR3A ligand-binding domain. NR3A LBD differential scanning fluorimetry, Tm shift; 0% = protein alone, 100% = glycine-bound protein. 2.5% of 340,000 active. Tm shift relative to glycine control, % at 25 µM;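 active means melting temperature shift of at least 10% of the positive control shift, at one fixed dose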
ADAM17 inh = ADAM17 inhibition, QFRET primary screen | inhibition, % at 6.95 µM | P78536 | AID 720648 | 0.83% of 370,000 active | recombinant ADAM17, EDANS/DABCYL FRET peptide cleavage;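 active means inhibition above the mean of compounds lying between control limits plus 3 SD, set per campaign, cut at about 8.5% in these data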
FAS-TE inh = FAS thioesterase (human) inhibition; recombinant FAS-TE, OMFH fluorogenic substrate, fluorescence endpoint; inhibition, % at 15 µM; 0.67% of 360,000 active;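 active means compounds whose normalised, plate-corrected inhibition of enzyme fluorescence in the single-dose primary screen is 50% or more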
hGIII sPLA2 conf = human GIII-sPLA2 inhibition, confirmation | AID 743280 | recombinant hGIII-sPLA2, BODIPY PC-A2 QFRET fluorescence | 34% of 2,000 active | shares compounds with sPLA2-III inh | inhibition, % at 12.2 µM;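 active means mean inhibition across triplicates above the hit cutoff set in the earlier primary screen, cut at about 19% in these data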
BODIPY interf = 535nm fluorescence interference, HGIII-sPLA2 counter-screen; shares compounds with sPLA2-III inh; BODIPY FL product fluorescence interference, QFRET; inhibition, % at 12.2 µM; 8.5% of 2,000 active;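 active means average inhibition above the solvent-only control mean plus 3 SD, cut at about 6% in these data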
BODIPY interf DR = counter-screen for HGIII-sPLA2 inhibitors: 535nm fluorescence interference, dose response | shares compounds with sPLA2-III inh | BODIPY FL product fluorescence interference, cell-free | IC50, µM | 240 tested, under 10 active;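 active means IC50 at or below 10 µM; inactive means IC50 above 10 µM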
Large screens that a line does not name were inactive (follow-up assays come after a bar, where shown).

COc1ccc(NC(=O)CCN2C(=O)c3cccc([N+](=O)[O-])c3C2=O)cc1	none
O=C(NCc1ccco1)c1ccccc1NS(=O)(=O)c1ccc(Cl)s1	none
O=C(NC(=S)NNC(=O)c1ccccc1O)c1ccc(F)cc1	sPLA2-III inh 35 | hGIII sPLA2 conf 31 | BODIPY interf inactive
CC(=O)NC(CC(=O)Nc1ccc2c(c1)OCCO2)c1ccccc1 (configuration not stated)	none
CC(=O)NNc1nc(-c2ccc(C)cc2)cs1	none
COc1ccc(C(=O)NNC(=S)NC(=O)c2cccs2)cc1	sPLA2-III inh 21 | hGIII sPLA2 conf 40 | BODIPY interf inactive | BODIPY interf DR inactive
CCNC1CCS(=O)(=O)C1 (configuration not stated)	sPLA2-III inh 22 | hGIII sPLA2 conf inactive | BODIPY interf inactive
CC(C)CCNC(=O)c1ccc(Cn2c(=S)[nH]c3ccccc3c2=O)cc1	sPLA2-III inh 21 | hGIII sPLA2 conf 20 | BODIPY interf inactive
CN(C)C=NC1=NN(c2cccc(C(F)(F)F)c2)CC1	sPLA2-III inh 21 | hGIII sPLA2 conf inactive | BODIPY interf inactive
O=C(CNc1cccc(S(=O)(=O)N2CCCC2)c1)Nc1ccc(C(F)(F)F)cc1	none
C(=C\N1CCCCCC1)/c1nnnn1-c1ccc(-c2ccccc2)cc1	sPLA2-III inh 20 | hGIII sPLA2 conf inactive | BODIPY interf inactive
FC(F)(F)c1cc(-c2ccccc2)nc(N2CCCCCC2)n1	sPLA2-III inh 20, NR3A LBD binder 11 | hGIII sPLA2 conf inactive | BODIPY interf inactive
CCCn1c(O)c(N=NC(=O)c2ccco2)c2ccccc21	sPLA2-III inh 20.9 | hGIII sPLA2 conf inactive | BODIPY interf inactive
O=C(C(=O)N1CCN(S(=O)(=O)c2ccc(C(F)(F)F)cc2)CC1)c1cccc(C(F)(F)F)c1	none (no result: NR3A LBD binder, FAS-TE inh)
CCCCn1c(SCc2nc(N)nc(N3CCCCC3)n2)nc2c1c(=O)n(C)c(=O)n2C	sPLA2-III inh 20.9 | hGIII sPLA2 conf inactive | BODIPY interf inactive
COC(=O)CCn1[nH]c(=O)c2ccccc2c1=O	sPLA2-III inh 24 | hGIII sPLA2 conf inactive | BODIPY interf inactive
Cc1ccc(C)c(-c2cc(C(=O)Nc3cccc(C(=O)O)c3)c3ccccc3n2)c1	none
CCOC(=O)Cn1cc(CN2CCS(=O)(=O)N(Cc3ccc(F)cc3)C(C(=O)OC)C2)nn1 (configuration not stated)	none (no result: NR3A LBD binder, FAS-TE inh)
C=CCN=C1NC(c2ccc(F)cc2)C(C(=O)OC)=C(C)N1C (configuration not stated)	sPLA2-III inh 23 (no result: NR3A LBD binder, FAS-TE inh) | hGIII sPLA2 conf inactive | BODIPY interf inactive
Cc1cccc(NC(=O)CCC(=O)N/N=C/c2cc([N+](=O)[O-])ccc2O)c1	none
CCCCC[C@H](C)N1C[C@H](COCc2ccccc2)Oc2cc(N3CCC[C@H]3CO)ccc2S1(=O)=O	none (no result: NR3A LBD binder)
CCCCc1n[nH]c(=S)n1Cc1ccc(Cl)cc1	sPLA2-III inh 19.6 | hGIII sPLA2 conf 25.8 | BODIPY interf inactive
CCCCOc1ccc(Br)cc1CSC(=N)N	sPLA2-III inh 44 | hGIII sPLA2 conf 25 | BODIPY interf inactive
C[C@H]1NS(=O)(=O)c2cccc(Cl)c2O[C@@H]1c1ccccc1	none (no result: NR3A LBD binder, FAS-TE inh)
O=C(N/N=C/c1c(O)ccc2ccccc12)c1cccc(C(F)(F)F)c1	sPLA2-III inh 43, NR3A LBD binder 21 | hGIII sPLA2 conf inactive | BODIPY interf inactive
Cc1cc(NC(=O)C(C)C)ncc1NC(=O)c1ccco1	sPLA2-III inh 20 (no result: NR3A LBD binder) | hGIII sPLA2 conf inactive | BODIPY interf inactive
CCCCNC(=O)C[C@H]1C[C@@]2(C(=O)OC)C(=C[C@H](C(C)C)O[C@@H]2C2CC2)N(Cc2ccco2)C1=O	none (no result: NR3A LBD binder, FAS-TE inh)
CC(=O)c1cccc(NC(=O)C2=CN3CCS(=O)(=O)N=C3C=C2)c1	sPLA2-III inh 20 | hGIII sPLA2 conf inactive | BODIPY interf inactive
O=C(CN1CCCc2ccccc21)NCc1ccccc1F	none (no result: NR3A LBD binder, FAS-TE inh)
Cc1cccc2c1N(C)C(=O)C2=O	none
COc1ccc(Cl)cc1-c1n[nH]c(=S)n1C	sPLA2-III inh 24 | hGIII sPLA2 conf inactive | BODIPY interf inactive
CC(=O)Nc1ccc(NC(=S)NC(=O)c2ccc([N+](=O)[O-])cc2)cc1	sPLA2-III inh 24 | hGIII sPLA2 conf inactive | BODIPY interf inactive
COc1ccc(C(C(=O)NC2CCCC2)N(C(=O)c2snc(-c3ccc(F)cc3)c2N)c2ccc(F)cc2)cc1 (configuration not stated)	none
Cc1cc(C)nc(SCc2ccc(C(=O)N/N=C/c3cccc(O)c3O)cc2)n1	sPLA2-III inh 26 | hGIII sPLA2 conf 38 | BODIPY interf inactive | BODIPY interf DR inactive
Fc1ccc(-n2c(-c3ccc4c(c3)OCO4)n[nH]c2=S)cc1Cl	sPLA2-III inh 23 | hGIII sPLA2 conf 34 | BODIPY interf inactive | BODIPY interf DR inactive
Cc1ccc(-c2nc(C3CCCN(S(=O)(=O)c4ccc(Cl)s4)C3)no2)cc1 (configuration not stated)	none (no result: NR3A LBD binder, FAS-TE inh)
COc1ccc(-c2cc(C#N)nc(N3CCN(C)CC3)n2)cc1	none
COC(=O)c1cccc(OCC(C)CN2CCC(C(O)(c3ccccc3)c3ccccc3)CC2)c1 (configuration not stated)	none (no result: NR3A LBD binder, FAS-TE inh)
C=CCN1C(=O)[C@@H](CC(=O)NCCCOC)[C@]2(C(=O)OC)CCCCC=C12	none (no result: NR3A LBD binder, FAS-TE inh)
CCCCNC(=S)Nc1ccc(SC(F)F)cc1	none
CCCCCOc1ccc(CSC(=N)N)cc1[N+](=O)[O-]	sPLA2-III inh 45 | hGIII sPLA2 conf 30 | BODIPY interf inactive | BODIPY interf DR inactive
CC(C)(C)OC(=O)N[C@@H](Cc1ccccc1)c1nnc(S(=O)(=O)Cc2ccccc2)o1	none (no result: NR3A LBD binder, FAS-TE inh)
COc1ccc(NC2CCCN(Cc3cccc4cnccc34)C2)cc1 (configuration not stated)	sPLA2-III inh 20 | hGIII sPLA2 conf inactive | BODIPY interf inactive
Cc1ccc(S(=O)(=O)N2CCOCC2)cc1-c1n[nH]c(=S)n1-c1ccccc1	sPLA2-III inh 23.2 | hGIII sPLA2 conf inactive | BODIPY interf inactive
COc1ccc2[nH]cc(C(C)c3c[nH]c4ccccc34)c2c1 (configuration not stated)	none (no result: NR3A LBD binder, FAS-TE inh)
O=C(c1ccc(NC(=S)Nc2ccc(Cl)c(Cl)c2)cc1)N1CCCC1	sPLA2-III inh 20, NR3A LBD binder 15 | hGIII sPLA2 conf inactive | BODIPY interf inactive
Cc1ccc(CN2CCCCC(NC(=O)c3ccc4ccccc4c3)C2=O)cc1 (configuration not stated)	none (no result: NR3A LBD binder, FAS-TE inh)
N#CCc1ccc(OC[C@@H](O)CN2CCC(C(O)(c3ccccc3)c3ccccc3)CC2)cc1	none (no result: NR3A LBD binder, FAS-TE inh)
COc1ccc(-n2sc3c(c2=S)-c2cc(OC)ccc2NC3(C)C)cc1	sPLA2-III inh 27 | hGIII sPLA2 conf inactive | BODIPY interf 8.1
CCCN(CCC)C(=O)C[n+]1cccc(/C=N/O)c1	sPLA2-III inh 20 | hGIII sPLA2 conf inactive | BODIPY interf inactive
Oc1ccc2ccccc2c1C=Nn1c(-c2n[nH]c3c2CCC3)n[nH]c1=S	none (no result: NR3A LBD binder, FAS-TE inh)
CC(C)C[C@H](NC1(C(=O)NC2CCCCC2)CCN(C(=O)OC(C)(C)C)CC1)C(=O)NCCc1c[nH]c2ccccc12	none (no result: NR3A LBD binder, FAS-TE inh)
